This is one part of a sample in which hits are shown more often than they occur.
Pf Dd2 inh = blocks in vitro growth of P. falciparum Dd2; P. falciparum Dd2 growth, SYBR Green, 72 h; Potency, µM (doses to about 28.9 µM), most hits filed as inhibitors; 120,000 tested, 4.3% active; AID 1347417; active means well fitted inhibition curve with a large enough effect; further: nearly all actives have a fitted effect of over 65% in size
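Readout: SYBR Green fluorescence, 485 nm excitation, 535 nm emission, after ~16 h lysis at 37C. Before that, Dd2-infected red cells (2.5% hematocrit) grew 72 h with compound, 29 uM top final concentration.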
Large screens that a line does not name were inactive; ! = not confirmed by another sample.

O=C(NCC(c1ccc2c(c1)OCO2)N1CCN(c2ccc(F)cc2)CC1)c1cccc([N+](=O)[O-])c1 (configuration not stated)	none
O=C(c1cc(F)c(F)c(F)c1)N1CCC2(CCCNC2)C1 (configuration not stated)	none
Cc1ccc(CN2C[C@@H]3C[C@H]2C(=O)N(CC2CC2)c2ccccc2O3)cc1	Pf Dd2 inh 10µM
O=C1CC(c2ccccc2)N(C(=O)C2CC2)CCCN(C(=O)c2cc3ccccc3[nH]2)CCN1 (configuration not stated)	Pf Dd2 inh 11µM
Cc1ccc(-c2ccc3nnc(CNC(=O)C4CCCC4)n3n2)cc1C	none
COC(=O)c1ccccc1NC(=O)c1c(OC)cc(=O)n2c1CCCC2	none
COc1ccccc1-c1ccc(CN2CCN(c3ccc(Cl)nn3)C(=O)C2)cc1	none
COCCN1CCCCCC(O)c2cc(C(=O)NCC(C)C)ccc21 (configuration not stated)	none
Cc1nc2c(c(-c3ccc(O)cc3)n1)CN(Cc1ccsc1)CC2	none
O=C(NCCc1ccccc1)N1CCCC(Cn2cnc3cccnc32)C1 (configuration not stated)	none
CN(C)C(=O)c1ccc(-c2nnc3ccc(NC(=O)C4CCC4)cn23)cc1	Pf Dd2 inh 3.98µM
O=C(NC1CCN(Cc2ccccc2)CC1)c1ccc(Cn2c(=O)c3ccccc3n(Cc3ccc(Cl)cc3)c2=O)cc1	Pf Dd2 inh 5µM
CCSc1nc2ccccc2c(OCc2cc(C(=O)OC)ccc2OC)c1C(=O)OC	none
Cc1ccc(NC(=O)C2CCN(c3nnc(C)c4c(C)n(-c5ccccc5)nc34)CC2)c(Cl)c1	none
Cc1c(O)cccc1C(=O)N1CCCN(Cc2ccc(F)cc2)C(C(C)C)C1 (configuration not stated)	Pf Dd2 inh 3.98µM
CCOC(=O)c1c(C)oc2nc(C)nc(NCCc3ccc(C)cc3)c12	none
CN1C(=O)C2(CCN(C(=O)c3ccc(Cl)cc3)C2)c2ccccc21 (configuration not stated)	none
O=C(NCCn1cc(SCc2ccccc2)c2ccccc21)c1cccs1	none
CCOC(=O)CSc1nc2c([nH]c3ccccc32)c(=O)n1-c1ccc(OC)cc1	none
CN(C)C[C@@H]1CN(Cc2ccccc2)C[C@H]1N	none
COC(=O)Cc1c(C)c2ccc3c(c2oc1=O)CN(Cc1ccc(Cl)cc1)CO3	Pf Dd2 inh 7.08µM
Cc1ccc(Cl)cc1-n1nc(-c2c(C)nc3scc(CC(=O)NCCC(C)C)n3c2=O)cc1C	Pf Dd2 inh 7.9µM
Fc1ccc(CN2CCNc3cnc(-c4ccccc4)cc3C2)cc1F	none
CCCCN(CC)CCNC(=O)C1CCCN(S(=O)(=O)c2cccc3nsnc23)C1 (configuration not stated)	none
CCOC(=O)C1CCN(c2c(C(=O)c3ccc(OC)cc3)cnc3ccccc23)CC1	Pf Dd2 inh 8.9µM
Cc1ccccc1-n1cc(-c2ccnc(NC(C)Cc3ccncc3)n2)cn1 (configuration not stated)	Pf Dd2 inh 8.9µM
COc1coc(C(=O)N2CCCC(c3ccccc3)(c3ccccc3)C2)cc1=O	none
CN1C[C@@H](NC(=O)COc2ccccc2)C[C@H]1c1nc(-c2cccnc2)no1	none
COc1cc(OC)c(NC(=O)Cn2ccn3nc4c(c3c2=O)CCCC4)cc1Cl	none
COc1ccc(NC(=O)Nc2cccn3nc(C(C)C)nc23)cc1	none
COc1cccc(CCc2ccccc2C(=O)N2CC[C@](C)(O)[C@H](C)C2)c1	none
CC(C)CC(=O)Nc1c(C(=O)N2CCN(c3ccccc3F)CC2)oc2ccccc12	Pf Dd2 inh 7.1µM
CC(C)N(C)Cc1nnnn1CC(=O)NCc1cn[nH]c1-c1ccc(F)cc1	none
CCn1ccc2cc(S(=O)(=O)N3CCC(C(=O)NCc4ccc(F)cc4)CC3)ccc21	none
COc1cccc(-c2ccc(C(=O)NCCCn3ccnc3C(C)C)cn2)c1	none
O=C(O)C[C@@H]1CCN(C(=O)NCc2ccccc2)C[C@@H]1CC1=NCCc2ccccc21	none
O=C([C@@H]1C[C@H](Oc2cccnc2)CN1C(=O)CCc1c[nH]c2ccccc12)N1CCOCC1	Pf Dd2 inh 4µM
N[C@H]1CN(C(=O)C2CCN(C(=O)c3ccccn3)CC2)C[C@@H]1C1CC1	none
COc1cncc(-c2cc3c(cc2OC)C2(CCN(C(C)=O)CC2)C(=O)N3)c1	none
CC(=O)N1CCN(C[C@@H]2C=C(C)[C@H](Cc3nnc(-c4cncn4C)o3)C[C@H]2C(C)C)CC1	none
O[C@@H]1C[C@@H](c2nnc3n2CCN(Cc2ccc4c(c2)CCO4)C3)N(Cc2cccnc2)C1	none
COc1ccc(C(=O)Nc2nc3c(s2)C[C@@H]2[C@](C)(CO)[C@H](O)CC[C@@]2(C)[C@@H]3CC(=O)NCCNC(C)=O)cc1	none
COc1ccc(CN2CCCC(c3nn(-c4ccccc4)c(=O)[nH]3)C2)cc1 (configuration not stated)	none
O=[S+]([O-])(c1cccs1)N1CCc2nc(C3CC3)nc(-c3ccc(Cl)cc3)c2CC1	Pf Dd2 inh 3.98µM
COc1ccc(CN2C[C@@H]3C(=O)N(CCN4CCc5ccccc5C4)C(=O)[C@@H]3C2)cc1	none
CCc1nc2c(c(-c3ccc(O)cc3)n1)CCN(Cc1ccncc1)CC2	none
CN(CCNC(=O)c1cn2ccnc(-c3ccccc3)c2n1)C1CCCCC1	none
O=C(NCC1CC1)c1nc2c(o1)CCN(Cc1cccc(O)c1)CC2	none
COc1ccc(NC(=O)CN2C(=O)NC3(CCC(C(C)(C)C)CC3)C2=O)c(OC)c1 (configuration not stated)	none
COc1ccccc1N1CCN(C2CCCN(C3CCN(Cc4ccccc4)CC3)C2)CC1 (configuration not stated)	Pf Dd2 inh 13µM
CCOC(=O)c1c(C)oc2ncnc(Nc3ccc(CC)cc3)c12	none
COc1ccc(CCc2nc3nccc(-c4ccc(F)cc4)n3n2)cc1OC	none
CSCC[C@H](N)C(=O)N1CCC2(CCC(=O)N(Cc3ccccc3)C2)CC1	none
c1ccc(Nc2cc3c(cn2)CN(Cc2ncc[nH]2)CCN3)cc1	none
COc1ccc(N2C(=O)C3(CCCCC3)C2C(=O)NCCCN2CCCCC2)cc1 (configuration not stated)	Pf Dd2 inh 11.2µM
O=C(NCc1cc(F)cc(F)c1)C1CCN(C(=O)N2CC3CC(C2)[C@H]2CCCC(=O)N2C3)CC1 (some centres not stated)	none
COc1cc(C(=O)NC2CCCc3c2[nH]c2c(Cl)cccc32)cc(OC)c1OC (configuration not stated)	Pf Dd2 inh 1µM
CCOc1ccccc1CN1CCc2nc(N(C)C)[nH]c(=O)c2CC1	none
O=C(NCCN1CCCCC1)c1cc2c(s1)CCN(C(=O)c1ccc(Cl)cc1)C2	none
COC(=O)c1c(NC(=O)/C=C/c2ccc(OC)cc2)sc2c1CCC2	none
COc1ccc(-c2cn3cc(C(=O)NCCO)nc3c(=O)n2CC2CC2)c(F)c1	none
COCCNS(=O)(=O)c1cc(C(=O)O)cc(-c2cccc3cccnc23)c1	none
CO[C@H]1[C@H](NC(=O)c2cc3ccccc3[nH]2)c2ccccc2C12CCNCC2	none
CC1(COc2ccc3[nH]ccc3c2)COc2ccc(C(=O)N3CC(O)C3)cc2N1 (configuration not stated)	none
N#Cc1ccc(N2CCCn3nc(CCC(=O)N4CCCC4)cc3C2)nc1	none
O=C(CCN1CCCCO1)N1CCc2onc(-c3ccc(F)c(F)c3)c2C1	none
Cc1ccc2c(c1)nc1n2[C@@H](CNC(=O)c2ccc(C#N)cc2)COC1	none
COc1ccccc1C(=O)N1CCn2c(nn(-c3ccc(Cl)cc3)c2=O)C1	none
